A selection: hits, their analogues and other compounds. The true share with any hit is near 6.5%.
VACV Venus inh – vaccinia inhibition (Venus reporter). Potency, µM (top dose mostly 36.5 µM), for the others: at the top dose activity change, negative = inhibition, actives largely listed as inhibitors. 330,000 compounds, 0.46% hits. Vaccinia virus Venus reporter expression, fluorescence. AID 720580; calls by dose curve; tested in A549 cells; further: potency means the concentration at half of the fitted maximal effect; nearly all actives have a fitted effect of over 30% in size
HCMV antiviral – inhibitors of human cytomegalovirus | 410,000 compounds, 4.5% hits | AID 1259415 | HFF cells, HCMV-luciferase reporter, 72 h; active compounds read low | activity change, negative = inhibition, % at 57.5 µM; in the data active means activity change below about -60%; inconclusive means no clear call, values can overlap the other calls; inactive means above about -39%
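Steps: HFFs plated, 16 h 37C; compounds added; HCMV-luciferase added to MOI 1 PFU/cell; 72 h 37C; OneGlo reagent, 5 min room temperature; luminescence read, normalized to controls.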
MARV entry inh – blocks Marburg virus binding to or entry into cells. Marburg virus pseudotyped entry inhibition, cell reporter. Potency, µM (top dose mostly 37.8 µM), without a hit: top-dose activity change, negative = inhibition, actives largely listed as inhibitors. AID 540276. 300,000 compounds, 1.8% hits; calls by dose curve; tested in HEK293 cells; further: potency means the concentration at half of the fitted maximal effect
VACV mCherry inh – inhibitors of vaccinia virus infection (mCherry reporter signal); Vaccinia virus mCherry reporter infection, fluorescence; AID 720579; 310,000 compounds, 0.63% hits; Potency, µM (titrated, usually from 36.5 µM), for the others: at the top dose activity change, negative = inhibition, actives largely listed as inhibitors; calls by dose curve; tested in A549 cells; further: potency means the concentration at half of the fitted maximal effect; nearly all actives have a fitted effect of over 35% in size
Lassa entry inh – blocks Lassa virus binding to or entry into cells; Lassa virus pseudotype entry inhibition, cell reporter; Potency, µM (series often up to 37.9 µM), without a hit: at the highest dose activity change, negative = inhibition, actives largely listed as inhibitors; 300,000 compounds, 1.2% hits; AID 540256; calls by dose curve; tested in HEK293 cells; further: potency means the concentration at half of the fitted maximal effect; nearly all actives have a fitted effect of over 50% in size
FMDV inh – antivirals against foot and mouth disease virus. FMDV antiviral cell-based qHTS. Potency, µM (top dose mostly 57.9 µM), inactives show at the top dose activity change, negative = inhibition, actives largely listed as inhibitors. 410,000 compounds, 1.2% hits; calls by dose curve; tested in HEK293T cells; further: read-out not given here; potency means the concentration at half of the fitted maximal effect; nearly all actives have a fitted effect of over 45% in size
* = called active by the depositor; i = inactive; u = inconclusive; x = not tested or not shown; + = active, no number; [ ] = another dose, or the depositor's remark. On the % scale 0 is the no-effect control and ±100 the full control effect.

SMILES	VACV Venus inh	HCMV antiviral	MARV entry inh	VACV mCherry inh	Lassa entry inh	FMDV inh
CCOC(=O)COc1ccc(F)cc1C(=O)c1ccn2nc(-c3ccc(Cl)cc3)cc2n1	-2.0%	4.0	4.9%[46.1 µM]	-4.3%	9.2%[46.1 µM]	8.1%
OCCN1CCN(C2CCC(c3ccc(F)cc3)c3ccc(F)cc32)CC1 (centres undefined)	u	u	3.98µM*	u	u	u
COc1ccc(C(=O)C(C(=O)Nc2c(C)cccc2C)N(C(=O)Cc2ccc([N+](=O)[O-])cc2)c2ccccc2)cc1 (centres undefined)	x	-6.3	x	x	x	x
O=C(/C=C/c1ccc(Br)cc1)NCc1cccs1	-9.4%	-61.0*	32.9%	-7.2%	2.59µM*	20.0%
COc1ccccc1NC(=S)NNC(=O)c1cc(C)nn1C	-7.3%	-102.5*	u	-1.9%	2.3%	-1.4%
COc1ccccc1N1CCN(c2nc(CNC(=O)C3CCOC(C)(C)C3)nc3ccccc23)CC1 (centres undefined)	-8.5%	x	x	-11.7%	x	-23.7%
C[C@H](NC(=O)N1CCn2c1nc1ccccc12)C(=O)N1CCCCC1	0.0%[7.34 µM]	+	x	4.7%[7.34 µM]	x	11.3%
COc1ccc(-c2noc(CCC(=O)NCCCN3CCN(c4ccccc4F)CC3)n2)cc1	x	-66.8*	x	x	x	u
COc1cc(C(=O)NCc2cccnc2)ccc1OCC(=O)Nc1cccc(C(F)(F)F)c1	-25.9%	-73.2*	u	-24.1%	u	11.2µM*
OC(Cc1ccc2ccccc2n1)c1ccccc1 (centres undefined)	-6.9%	x	x	-20.0%	x	x
CC(C)c1ccc(NC(=O)N2CCOCC2)cc1	x	64.4	x	x	x	39.8%
O=C(NCCN1CCCCC1)c1cccc2c1C(=O)c1ccc(N3CCCC3)cc1S2(=O)=O	11.9%	-65.0*	x	-1.4%	x	13.1%
NC(=O)c1ccc(N2CCN(S(=O)(=O)c3ccccc3)CC2)c([N+](=O)[O-])c1	2.5%	-90.3*	-26.5%[46.1 µM]	0.0%	2µM*	15.8µM*
Cc1cc(C)nc(NC(=S)NC(=O)c2ccccc2F)n1	4.3%	14.2	0.2%[46.1 µM]	i	9.4%	19.1%
CCOc1ccccc1NC(=O)c1cnc2n(c1=O)CCS2	-9.3%	45.7	26.9%	-15.8%	4.3%	10.1%
COc1ccc(N=C2c3ccccc3-c3ccc([N+](=O)[O-])cc32)cc1	-12.9%	-8.7	u	-14.1%	u	-14.5%
COc1ccc(NC(=O)COc2ccccc2C(=O)NCC(c2ccccc2)N(C)C)cc1Cl (centres undefined)	-14.2%	5.5	u	-15.8%	11.2µM*	-19.2%
CSc1ccc(CN2CCN(C(=O)c3ccc([N+](=O)[O-])cc3)CC2)cc1	-11.9%	-74.9*	u	-9.2%	u	u
COCCn1c(C)cc(C(=O)CSc2nc3ccccc3s2)c1C	-28.8%	-83.4*	u	u	u	15.8µM*
COc1ccc(C)cc1Nc1c2c(nc3ccccc13)CCC2	-19.2%	-88.5*	u	u	u	u
COc1ccccc1-c1c(C)nn2c(N3CCOCC3)cc(C)nc12	x	1.8	x	x	x	u
Cc1ccc(S(=O)(=O)N/N=C/c2cccc([N+](=O)[O-])c2)cc1	-17.4%	16.6	-3.6%	-0.4%	7.1%	90.3%
CC(C)C[C@H]1COc2ccc(Cl)cc2S(=O)(=O)N1	x	-30.9	x	x	x	x
CC1(C)CC(=O)C2=C(C1)NC1=C(C(=O)c3ccccc31)C2c1ccc(O)cc1 (centres undefined)	11.2µM*	4.9	u	u	-23.5%	u
NC(=O)c1ccc(-n2nnnc2SCC(=O)c2ccc(O)c(O)c2)cc1	-10.2%	-100.1*	10.1%[46.1 µM]	i	13.6%	-14.6%
SMILES	VACV Venus inh	HCMV antiviral	MARV entry inh	VACV mCherry inh	Lassa entry inh	FMDV inh
COc1ccccc1N(C)S(=O)(=O)c1ccc(C(=O)OCC(=O)NCCC2=CCCCC2)cc1	6.9%	-61.8*	u	-10.3%	-11.3%	-10.7%
O=C(Cn1ncc2c(Cl)cccc21)NCc1cccc(Br)c1	-18.3%	-2.8	1.7%[46.1 µM]	-17.8%	-23.8%[46.1 µM]	11.3%
Oc1ccc(CN2CCc3ccccc3C2)c2cccnc12	x	-99.3*	3.26µM*	x	2.59µM*	-29.4%
CCOC(=O)C1(CCc2ccccc2)CCN(Cc2ccc3c(c2)OCCO3)CC1	-4.6%	-77.0*	u	-12.6%	u	u
Cc1ccc(OCCSc2nc3ccc(NC(=O)c4ccc5c(c4)OCO5)cc3s2)cc1	11.2µM*	-5.8	-1.9%[46.1 µM]	u	-27.2%[46.1 µM]	u
COC(=O)[C@H]1[C@H](CO)[C@H]2Cn3c(ccc(Br)c3=O)[C@H]2N1C(=O)c1ccccn1	x	10.7	x	x	x	x
COC(=O)/C=C1\N/C(=N\c2nc(C)cc(C)n2)N(c2ccc(C)c(C)c2)C1=O	u	43.6	-15.7%	u	u	25.1µM*
C=CCC[C@H](Cc1ccc(F)cc1)C(=O)OC[C@H](Cc1c[nH]c2ccccc12)NC(=O)[C@H](CC=C)CC(=O)N(CCO)Cc1ccccc1	22.4µM*	56.4	x	u	x	-26.7%
COc1cccc(NC(=O)C2CCN(S(=O)(=O)c3cc(-c4noc(C)n4)ccc3C)CC2)c1	u	-72.4*	x	u	u	u
COC(=O)c1nc(NC(=O)c2cc(OC)c(OC)c(OC)c2)n[nH]1	12.7%	18.2	4.0%[46.1 µM]	-5.7%	15.1%[46.1 µM]	-28.4%
O=C1NC(=O)N(Cc2ccccc2)C(=O)/C1=C\c1ccco1	32.7%	136.3	12.0%[46.1 µM]	20.5%	x	u
COc1ccccc1NC(=S)N(Cc1ccco1)Cc1cc2cc(C)cc(C)c2[nH]c1=O	-15.2%	u	u	-23.6%	u	-17.6%
Cc1ccc(C(c2c(NC(=O)c3ccco3)sc(C)c2C)N2CCOCC2)cc1 (centres undefined)	-25.2%	-12.9	x	-20.2%	x	-20.7%
OC1(c2ccc3c(c2)CN(Cc2ccco2)CCO3)CCN(c2ccccc2F)CC1	-9.4%	x	x	-13.0%	x	-14.4%
COC[C@@H]1CCCN1c1ccc2c(c1)O[C@@H](COCc1ccccc1)CN([C@H](C)c1ccccc1)S2(=O)=O	3.3%	-64.7*	x	1.5%	x	10.9%
N=C(C[C@@H](O)COc1ccccc1-c1ccccc1)N1CCCCC1	x	x	x	x	x	-29.8%
Cc1nc(Nc2ccc(Cl)cc2Cl)sc1C(=O)Nc1ccccc1	4.0%	-14.3	u	i	-14.7%	-6.4%
CCn1cc(C(=O)NCc2ccc(Cl)cc2)c(=O)c2cc(S(=O)(=O)N(C)C)ccc21	-20.1%	-71.0*	u	u	u	0.6%
C=CCNC(=O)c1cnn2c1NC(=C)C=C2C	-10.2%	x	x	-17.4%	x	x
COc1cc(OC)c(/C=C/c2nc3ccccc3o2)c(OC)c1	-10.3%	x	x	-12.1%	x	x
CNc1ccc(/C=C2\COc3ccccc3C2=O)cc1[N+](=O)[O-]	-25.4%	0.5	u	x	1.1%	-6.7%
Cc1onc(-c2ccccc2)c1C(=O)Nc1ccc(OC(C)C)cc1	-3.6%	-29.3	x	10.0%	x	0.708µM*
CSc1nnc(CNC(=O)c2cccc3ccccc23)n1-c1ccccc1C	1.1%	x	x	-6.3%	x	0.5%
CCOC1=C2[C@H](c3ccccc3Cl)N(S(=O)(=O)c3ccc(C)cc3)C[C@H]2C(C#N)(C#N)C(C#N)(C#N)C1	0.7%	6.7	x	4.0%	x	u
O=C(Nc1ccc2nc(-c3ccc4nc[nH]c4c3)[nH]c2c1)c1cccs1	x	-21.4	31.2%	x	-0.4%	3.7%

High-throughput results as filed in PubChem.
